From PubChem BioAssay (Tox21)
Records with an inconclusive call do not appear. Activity calls are given as the source filed them. Unless noted, calls come from the whole dose curve; as a rule, active = well fitted curve in the direction sought with a large enough effect in the repeat runs; inconclusive = weak or mixed curves; inactive = no such curve, though single readings can be large; an effect the other way counts as inactive or inconclusive.

Experiments:
[1] = qHTS assay to test for compound auto fluorescence at 535 nm (green) in HEK293 cells (AID 720680)
[2] = qHTS assay to test for compound auto fluorescence at 460 nm (blue) in HEK293 cell free culture (AID 720681)
Method in brief: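 Blue fluorescence (Ex 405/Em 460 nm, triamterene-equivalent) was read immediately after pin transfer of compound or DMSO into medium (DMEM, 10% FBS) without cells.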

[3] = qHTS assay to test for compound auto fluorescence at 535 nm (green) in HEK293 cell free culture (AID 720682)
Method in brief: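 Measurement is a direct plate read of green fluorescence (485 nm in, 535 nm out) after compound addition to serum-supplemented DMEM lacking cells, with fluorescein used to express intensities.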

[4] = qHTS assay to test for compound auto fluorescence at 590 nm (red) in HEK293 cell free culture (AID 720683)
Method in brief: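 Red-channel autofluorescence of compounds in culture medium (DMEM, 10% FBS), no cells, measured at 540/590 nm. Rose Bengal sodium is the reference fluorophore for equivalence.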

[5] = qHTS assay to test for compound auto fluorescence at 590 nm (red) in HepG2 cell free culture (AID 720684)
Method in brief: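 Cell-free; medium MEM + 10% FBS; compound or DMSO added by pintool; read Ex 540/Em 590 nm; Rose Bengal sodium as red reference fluorophore.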

[6] = qHTS assay to test for compound auto fluorescence at 535 nm (green) in HepG2 cell free culture (AID 720686)
[7] = qHTS assay to test for compound auto fluorescence at 460 nm (blue) in HepG2 cells (AID 720687)
Method in brief: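 Blue-channel autofluorescence (Ex/Em 405/460 nm, triamterene-equivalent) was measured after 1 hr compound exposure at 37 C, 5% CO2. Cells were HepG2, plated overnight at 37 C in MEM plus 10% FBS.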

[8] = target: Glucocorticoid receptor (Homo sapiens) (UniProt P04150); experiment: qHTS assay to identify small molecule agonists of the glucocorticoid receptor (GR) signaling pathway (AID 720691; active = well fitted activation curve with a large enough effect in the signal ratio in the repeat runs, not every such curve was filed as active; the % refers to the signal ratio)
Method in brief: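 A HeLa cervical cancer line expressing GR and a glucocorticoid response element-driven beta-lactamase gene is treated with compounds for 18 h; LiveBLAzer B/G FRET substrate is then applied and fluorescence read.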

[9] = target: Glucocorticoid receptor (Homo sapiens) (UniProt P04150); experiment: qHTS assay to identify small molecule antagonists of the glucocorticoid receptor (GR) signaling pathway (AID 720692; active = well fitted inhibition curve with a large enough effect in the signal ratio in the repeat runs, not every such curve was filed as active; the % refers to the signal ratio)
Method in brief: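 GRE-bla HeLa line, dex-stimulated (5 nM final). Compound exposure 18 h, 37 C. Beta-lactamase FRET read after 2 h RT substrate.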

[10] = qHTS assay for identifying genotoxic compounds that show differential cytotoxicity against isogenic chicken DT40 cell lines with known DNA damage response pathways - wild type cell line (AID 743012); note: nearly all actives have a fitted effect of over 60% in size
Method in brief: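 300 wt DT40 cells/well; cpd (DMSO) pintool-transferred after ~0.5 h at 37 C/5% CO2; 40 h incubation; CellTiter-Glo added, 30 min RT; luminescence read.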

[11] = qHTS assay for identifying genotoxic compounds that show differential cytotoxicity against isogenic chicken DT40 cell lines with known DNA damage response pathways - Rev3 mutant cell line (AID 743014); note: nearly all actives have a fitted effect of over 55% in size
[12] = qHTS assay to identify small molecule antagonists of the glucocorticoid receptor (GR) signaling pathway - cell viability counter screen (AID 720693); note: nearly all actives have a fitted effect of over 55% in size
[13] = qHTS assay for identifying genotoxic compounds that show differential cytotoxicity against isogenic chicken DT40 cell lines with known DNA damage response pathways - Rad54/Ku70 mutant cell line (AID 743015); note: nearly all actives have a fitted effect of over 60% in size
[14] = target: Androgen receptor (Homo sapiens) (UniProt P10275); experiment: qHTS assay to identify small molecule antagonists of the androgen receptor (AR) signaling pathway (AID 743035; active = well fitted inhibition curve with a large enough effect in the signal ratio in the repeat runs, not every such curve was filed as active; the % refers to the signal ratio)
Method in brief: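 In this cell-based reporter screen, compounds were tested in concentration series against R1881-activated HEK293 cells expressing beta-lactamase under UAS control; after 16 h at 37C, FRET substrate was added and fluorescence read 2 h later.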

[15] = target: Androgen receptor (Homo sapiens) (UniProt P10275); experiment: qHTS assay to identify small molecule agonists of the androgen receptor (AR) signaling pathway (AID 743036; active = well fitted activation curve with a large enough effect in the signal ratio in the repeat runs, with a control signal flat, not every such curve was filed as active; the % refers to the signal ratio)
Method in brief: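 Beta-lactamase under UAS control, stably integrated in HEK293 GripTite cells, reports receptor activation. After 16 h compound treatment, cells received FRET substrate for 2 h at room temperature before fluorescence reading.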

[16] = target: Androgen receptor (Homo sapiens) (UniProt P10275); experiment: qHTS assay to identify small molecule agonists of the androgen receptor (AR) signaling pathway using the MDA cell line (AID 743040; note: nearly all actives have a fitted effect of over 20% in size)
Method in brief: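 Luciferase agonist assay: 16 h compound exposure at 37C without CO2 in MDA-kb2 AR-luc cells, whose MMTV promoter responds to both AR and GR. Luminescence measured after 30 min room-temperature incubation with ONE-Glo.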

[17] = qHTS assay to identify small molecule antagonists of the androgen receptor (AR) signaling pathway using the MDA cell line - cell viability counter screen (AID 743041; note: nearly all actives have a fitted effect of over 45% in size)
Method in brief: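 Viability read by CellTiter-Fluor fluorescence in the same wells as the antagonist screen, added after 15.5 h of a 16 h, 37C exposure. Human breast carcinoma MDA-kb2 AR-luc cells, compounds co-dosed with agonist R1881.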

[18] = target: Androgen receptor (Homo sapiens) (UniProt P10275); experiment: qHTS assay to identify small molecule antagonists of the androgen receptor (AR) signaling pathway using the MDA cell line (AID 743042; note: nearly all actives have a fitted effect of over 55% in size)
Method in brief: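 Antagonist mode: compounds plus R1881 agonist added to MDA-kb2 AR-luc cells, incubated 16 h at 37C. Luciferase reporter luminescence quantified, with multiplexed CellTiter-Fluor readout for cell viability.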

[19] = qHTS assay to identify small molecule antagonists of the androgen receptor (AR) signaling pathway - cell viability counter screen (AID 743033; note: nearly all actives have a fitted effect of over 45% in size)
[20] = qHTS assay to test for compound auto fluorescence at 460 nm (blue) in HepG2 cell free culture (AID 720685)
Method in brief: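 Cell-free plates of MEM plus 10% FBS received 23 nL compound or DMSO vehicle; blue-channel (405/460 nm) intensity scored against triamterene as reference fluorophore.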
% is set by controls: 0 for no effect and ±100 for the full control effect.

Chain of Glucocorticoid receptor (Homo sapiens) (P04150 whole entry, looked up): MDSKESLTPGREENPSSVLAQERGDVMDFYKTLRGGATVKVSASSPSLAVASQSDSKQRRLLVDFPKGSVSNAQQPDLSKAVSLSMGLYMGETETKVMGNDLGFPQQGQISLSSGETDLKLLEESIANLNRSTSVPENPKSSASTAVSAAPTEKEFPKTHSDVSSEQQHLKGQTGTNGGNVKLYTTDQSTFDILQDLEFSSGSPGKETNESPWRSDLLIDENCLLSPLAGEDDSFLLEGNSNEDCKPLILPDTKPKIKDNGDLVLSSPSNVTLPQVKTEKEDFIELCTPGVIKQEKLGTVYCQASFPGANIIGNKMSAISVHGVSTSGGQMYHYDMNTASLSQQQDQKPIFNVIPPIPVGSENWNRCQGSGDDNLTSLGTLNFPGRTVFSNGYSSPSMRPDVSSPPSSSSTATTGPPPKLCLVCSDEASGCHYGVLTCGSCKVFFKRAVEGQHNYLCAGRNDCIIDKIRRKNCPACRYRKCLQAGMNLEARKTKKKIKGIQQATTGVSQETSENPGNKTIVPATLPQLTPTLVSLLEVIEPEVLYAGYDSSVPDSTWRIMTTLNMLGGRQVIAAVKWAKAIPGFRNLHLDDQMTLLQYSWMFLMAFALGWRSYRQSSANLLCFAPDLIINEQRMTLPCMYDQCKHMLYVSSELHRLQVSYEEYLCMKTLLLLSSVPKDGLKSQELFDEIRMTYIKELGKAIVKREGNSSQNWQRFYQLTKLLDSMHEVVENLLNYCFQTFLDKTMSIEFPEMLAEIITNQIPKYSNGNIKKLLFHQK
Chain of Androgen receptor (Homo sapiens) (P10275 whole entry, looked up): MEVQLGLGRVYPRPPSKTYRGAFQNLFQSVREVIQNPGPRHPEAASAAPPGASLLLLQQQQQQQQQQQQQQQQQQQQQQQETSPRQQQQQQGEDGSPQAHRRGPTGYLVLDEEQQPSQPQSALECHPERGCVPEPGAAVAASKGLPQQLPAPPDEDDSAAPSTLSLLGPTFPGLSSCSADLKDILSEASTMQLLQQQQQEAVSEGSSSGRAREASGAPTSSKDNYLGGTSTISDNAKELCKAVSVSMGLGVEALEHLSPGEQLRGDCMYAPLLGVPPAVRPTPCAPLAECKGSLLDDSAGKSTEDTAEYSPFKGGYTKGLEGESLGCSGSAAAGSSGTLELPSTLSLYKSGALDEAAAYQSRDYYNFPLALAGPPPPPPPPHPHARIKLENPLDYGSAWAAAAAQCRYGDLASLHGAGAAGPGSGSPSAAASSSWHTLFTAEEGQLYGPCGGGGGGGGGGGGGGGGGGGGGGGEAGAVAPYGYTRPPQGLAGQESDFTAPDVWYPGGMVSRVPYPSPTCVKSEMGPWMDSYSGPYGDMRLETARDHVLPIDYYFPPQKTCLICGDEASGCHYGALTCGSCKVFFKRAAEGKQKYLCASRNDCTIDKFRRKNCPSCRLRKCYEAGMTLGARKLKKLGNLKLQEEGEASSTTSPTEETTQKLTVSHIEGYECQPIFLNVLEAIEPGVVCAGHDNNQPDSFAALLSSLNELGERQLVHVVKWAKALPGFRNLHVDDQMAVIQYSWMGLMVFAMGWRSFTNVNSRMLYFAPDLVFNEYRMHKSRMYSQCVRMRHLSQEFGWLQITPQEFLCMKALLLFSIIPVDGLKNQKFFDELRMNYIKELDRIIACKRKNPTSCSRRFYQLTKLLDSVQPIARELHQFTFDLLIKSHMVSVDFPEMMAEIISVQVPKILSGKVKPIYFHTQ

N[C@@H](COP(=O)(O)O)C(=O)O
inactive: outcome [1] | outcome [2] | outcome [3] | outcome [4] | outcome [5] | outcome [6] | outcome [7] | Potency [8] | outcome [9] | Potency [10] | Potency [11]

O=C(O)c1cc(Cl)cc([N+](=O)[O-])c1Cl
inactive: outcome [1] | outcome [2] | outcome [3] | outcome [4] | outcome [5] | outcome [6] | outcome [7] | Potency [8] | outcome [9] | outcome [12] | Potency [10] | Potency [11] | Potency [13] | Potency [14] | outcome [15] | outcome [16] | Potency [17] | Potency [18]

CCOC(=O)c1ncn2c1CN(C)C(=O)c1cc(F)ccc1-2
inactive: outcome [1] | outcome [2] | outcome [3] | outcome [4] | outcome [5] | outcome [6] | outcome [7] | outcome [12] | Potency [10] | Potency [11] | Potency [13] | Potency [19] | Potency [14] | outcome [15] | outcome [16] | Potency [17] | Potency [18]

CC(C)CCCCOC(=O)c1ccccc1C(=O)OCCCCC(C)C
inactive: outcome [1] | outcome [2] | outcome [3] | outcome [4] | outcome [5] | outcome [6] | outcome [7] | Potency [8] | outcome [12] | Potency [10] | Potency [13] | Potency [17]

CO[C@@H]1[C@@H](OC(N)=O)[C@@H](O)[C@H](Oc2ccc3c(O)c(NC(=O)c4ccc(O)c(CC=C(C)C)c4)c(=O)oc3c2C)OC1(C)C
inactive: fluorescence, % of fluorescein [1] -0.0123% [at 18.6 µM] | fluorescence, % of fluorescent control [2] 0.0286% [at 18.6 µM] | activity change [3] -0.156% [at 18.6 µM] | fluorescence, % of fluorescent control [4] 0.0652% [at 18.6 µM] | fluorescence, % of Rose Bengal [5] 0.235% [at 18.6 µM] | fluorescence, % of fluorescein control [6] -0.0494% [at 18.6 µM] | fluorescence, % of fluorescent control [7] 0.0292% [at 18.6 µM] | Potency [8] | outcome [9] | outcome [12] | Potency [10] | Potency [11] | Potency [19] | Potency [17]

CCCCCCN
inactive: outcome [1] | outcome [2] | outcome [3] | outcome [4] | outcome [5] | outcome [6] | outcome [7] | Potency [8] | outcome [9] | outcome [12] | Potency [10] | Potency [11] | Potency [13] | Potency [17]

O=C(O)CCSSCCC(=O)O
inactive: outcome [2] | outcome [3] | outcome [4] | outcome [5] | outcome [20] | outcome [6] | outcome [7] | Potency [8] | outcome [9] | outcome [12] | Potency [10] | Potency [11] | Potency [13] | Potency [19] | Potency [14] | outcome [15] | outcome [16] | Potency [17] | Potency [18]

CC(C(=O)O)c1ccc2c(c1)CC(=O)c1ccccc1S2 (stereo not drawn)
inactive: outcome [2] | outcome [3] | outcome [4] | outcome [5] | outcome [20] | outcome [6] | outcome [7] | Potency [8] | outcome [9] | outcome [12] | Potency [10] | Potency [11] | Potency [13] | Potency [19] | Potency [14] | outcome [16] | Potency [17] | Potency [18]

O=C(OCC(COC(=O)c1cccnc1)(COC(=O)c1cccnc1)COC(=O)c1cccnc1)c1cccnc1
inactive: outcome [1] | outcome [2] | outcome [3] | outcome [4] | outcome [5] | outcome [6] | outcome [7] | Potency [8] | outcome [9] | Potency [10] | Potency [11] | Potency [13] | Potency [19] | Potency [14] | outcome [15] | outcome [16] | Potency [17] | Potency [18]

COc1ccc(-c2cc(=O)c3c(O)cc(O[C@@H]4O[C@H](CO[C@@H]5O[C@@H](C)[C@H](O)[C@@H](O)[C@H]5O)[C@@H](O)[C@H](O)[C@H]4O)cc3o2)cc1O
inactive: outcome [1] | outcome [2] | outcome [3] | outcome [4] | outcome [5] | outcome [6] | outcome [7] | Potency [8] | outcome [9] | outcome [12] | Potency [10] | Potency [13] | Potency [19] | Potency [17]

C#CC(C)N(C)C(=O)Nc1ccc(Cl)cc1 (stereo not drawn)
inactive: outcome [1] | outcome [2] | outcome [3] | outcome [4] | outcome [5] | outcome [6] | outcome [7] | Potency [19] | outcome [15] | outcome [16] | Potency [17] | Potency [18]

CCCCCCCCSCC
inactive: outcome [1] | outcome [2] | outcome [3] | outcome [4] | outcome [5] | outcome [6] | outcome [7] | Potency [8] | outcome [12] | Potency [13] | Potency [19] | Potency [17]

O=C1c2ccccc2C(=O)c2cc(S(=O)(=O)O)ccc21
inactive: outcome [1] | outcome [2] | outcome [3] | outcome [4] | outcome [5] | outcome [6] | outcome [7] | Potency [8] | outcome [9] | outcome [12] | Potency [10] | Potency [13] | Potency [19] | Potency [17]
